# Assay results as given in PubChem BioAssay (EPA / NIEHS).
# “And” between values parts separate entries of the source, which are not always exact repeats. Equal values may be shown once. Inconclusive results are not listed. Some compounds were tested as several samples or in several runs, with calls that do not always agree. The source made the active and inactive calls. How the source made its calls: active means hit-call score of the fitted dose curve at least 0.9, where 1 is the maximum; inconclusive means response in the unintended direction; inactive means score below 0.9.
# Experiments:
# [1] = target: Androgen Receptor/SRC-1 Co-activator, AR (gene 367) (UniProt P10275); experiment: OT_AR_ARSRC1_0960: Odyssey Thera (OT) 16-hour HEK293T Protein-Complementation Assay for Androgen Receptor/SRC-1 Co-activator (AID 2283353);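 further: actives raise the signal above DMSO so potency reflects increased AR and SRC-1 complex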
# Sequence of Androgen Receptor/SRC-1 Co-activator, AR (gene 367) (P10275 whole entry, looked up, the tested form may be a part): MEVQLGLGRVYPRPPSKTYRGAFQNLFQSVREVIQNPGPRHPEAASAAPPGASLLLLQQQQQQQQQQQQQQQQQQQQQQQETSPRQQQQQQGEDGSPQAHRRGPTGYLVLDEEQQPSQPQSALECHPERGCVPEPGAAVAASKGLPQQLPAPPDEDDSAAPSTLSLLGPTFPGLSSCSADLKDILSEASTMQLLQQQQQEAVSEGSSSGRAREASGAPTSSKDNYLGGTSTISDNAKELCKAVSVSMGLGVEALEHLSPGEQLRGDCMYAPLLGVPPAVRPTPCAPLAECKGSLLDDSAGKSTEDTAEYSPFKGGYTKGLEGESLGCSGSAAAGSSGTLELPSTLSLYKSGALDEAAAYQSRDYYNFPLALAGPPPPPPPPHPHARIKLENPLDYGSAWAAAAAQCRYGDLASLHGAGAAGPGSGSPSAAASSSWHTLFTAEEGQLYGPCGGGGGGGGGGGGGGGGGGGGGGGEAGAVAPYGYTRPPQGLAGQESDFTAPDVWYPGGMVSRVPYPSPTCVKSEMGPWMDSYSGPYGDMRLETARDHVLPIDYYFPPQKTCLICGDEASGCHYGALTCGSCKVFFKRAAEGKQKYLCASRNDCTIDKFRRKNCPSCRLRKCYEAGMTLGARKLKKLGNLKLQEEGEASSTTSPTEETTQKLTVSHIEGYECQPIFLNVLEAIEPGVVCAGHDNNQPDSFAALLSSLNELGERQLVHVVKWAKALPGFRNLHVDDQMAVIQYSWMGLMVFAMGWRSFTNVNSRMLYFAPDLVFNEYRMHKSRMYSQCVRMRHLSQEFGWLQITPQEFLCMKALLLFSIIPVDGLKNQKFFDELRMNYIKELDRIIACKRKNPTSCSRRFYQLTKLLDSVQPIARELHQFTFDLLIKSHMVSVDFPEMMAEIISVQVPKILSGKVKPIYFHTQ
# Procedure, shortened: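 Stable HEK293T line carries AR and SRC-1 each linked to a Venus fragment; chemicals are applied for 16 h, cells imaged at two wavelengths, and the 488 nm nucleus/cytoplasm ratio is taken as the signal, rising relative to DMSO.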
# [2] = target: Androgen Receptor/SRC-1 Co-activator, AR (gene 367) (UniProt P10275); experiment: OT_AR_ARSRC1_0480: Odyssey Thera (OT) 8-hour HEK293T Protein-Complementation Assay for Androgen Receptor/SRC-1 Co-activator (AID 2283354);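 further: hits raise the complementation signal above DMSO so AC50 marks enhancers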
# Procedure, shortened: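 Reconstituted split-Venus YFP signal from AR–SRC-1 interaction, read by imaging 8 h post-dose in stable HEK293T lines. The 488 nm nucleus-to-cytoplasm ratio (≥400 cells/image) was fitted upward against DMSO.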
# [3] = target: Estrogen receptor (Homo sapiens) + Estrogen receptor beta (Homo sapiens) (UniProt P03372+Q92731); experiment: OT_ER_ERaERb_1440: Odyssey Thera (OT) 24-hour HEK293T Protein-Complementation Assay for Estrogen Receptor-alpha/-beta Homodimer (AID 2283356);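 further: heteromer of ER alpha and ER beta binding domains; hits raise reporter fluorescence and both agonists and antagonists give an increase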
# Sequence of Estrogen receptor (Homo sapiens) + Estrogen receptor beta (Homo sapiens) (P03372 whole entry, looked up, the tested form may be a part): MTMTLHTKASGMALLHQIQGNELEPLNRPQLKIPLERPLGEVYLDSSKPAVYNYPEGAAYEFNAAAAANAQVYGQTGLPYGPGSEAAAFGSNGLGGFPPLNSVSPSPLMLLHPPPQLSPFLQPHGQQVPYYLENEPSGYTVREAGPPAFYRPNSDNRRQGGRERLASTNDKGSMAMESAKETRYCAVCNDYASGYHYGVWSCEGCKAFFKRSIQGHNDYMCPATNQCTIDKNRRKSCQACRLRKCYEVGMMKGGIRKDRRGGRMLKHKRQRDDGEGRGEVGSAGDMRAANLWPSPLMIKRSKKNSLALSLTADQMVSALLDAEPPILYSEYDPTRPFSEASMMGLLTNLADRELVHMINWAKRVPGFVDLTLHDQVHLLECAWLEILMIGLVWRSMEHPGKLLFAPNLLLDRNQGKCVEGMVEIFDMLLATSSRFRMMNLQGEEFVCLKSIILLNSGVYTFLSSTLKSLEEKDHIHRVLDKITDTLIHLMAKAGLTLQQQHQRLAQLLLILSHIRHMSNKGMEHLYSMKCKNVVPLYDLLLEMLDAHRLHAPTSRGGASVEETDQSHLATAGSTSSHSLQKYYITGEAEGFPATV
# Sequence of Estrogen receptor (Homo sapiens) + Estrogen receptor beta (Homo sapiens) (Q92731 whole entry, looked up, the tested form may be a part): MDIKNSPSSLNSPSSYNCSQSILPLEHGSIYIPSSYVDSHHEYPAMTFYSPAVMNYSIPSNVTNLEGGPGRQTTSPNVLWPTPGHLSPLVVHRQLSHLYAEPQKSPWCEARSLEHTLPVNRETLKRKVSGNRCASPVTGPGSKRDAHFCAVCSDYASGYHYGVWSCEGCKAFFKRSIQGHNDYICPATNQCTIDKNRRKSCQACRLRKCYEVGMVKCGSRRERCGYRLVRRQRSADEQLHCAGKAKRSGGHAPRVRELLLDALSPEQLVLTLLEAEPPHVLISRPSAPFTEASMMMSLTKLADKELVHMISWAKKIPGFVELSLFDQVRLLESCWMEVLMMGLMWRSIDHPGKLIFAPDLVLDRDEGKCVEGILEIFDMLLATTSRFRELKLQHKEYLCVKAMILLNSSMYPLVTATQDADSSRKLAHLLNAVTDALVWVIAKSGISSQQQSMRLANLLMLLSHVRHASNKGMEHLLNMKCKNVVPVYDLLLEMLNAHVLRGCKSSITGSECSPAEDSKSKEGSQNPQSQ
# Procedure, shortened: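 HEK293T cells stably expressing a PCA pair of ERα LBD (aa 310-547) and ERβ LBD (aa 263-489) were dosed for 24 h. Fluorescence intensity increase versus DMSO vehicle was fitted as gain-of-signal.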
# [4] = target: Estrogen receptor beta (Homo sapiens) (UniProt Q92731); experiment: OT_ER_ERbERb_0480: Odyssey Thera (OT) 8-hour HEK293T Protein-Complementation Assay for Estrogen Receptor-beta/-beta Homodimer (AID 2283357);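 further: active means signal gain over DMSO baseline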
# Sequence of Estrogen receptor beta (Homo sapiens) (Q92731 whole entry, looked up, the tested form may be a part): as above
# Procedure, shortened: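 ER-beta LBD homodimer PCA stably expressed in HEK293T; 8 h compound exposure, then formaldehyde fixation and Draq5 staining. Gain in nuclear/cytoplasmic fluorescence intensity versus DMSO vehicle, read on laser scanning cytometer.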
# [5] = target: Peroxisome proliferator-activated receptor gamma (Homo sapiens) (UniProt P37231); experiment: NVS_NR_hPPARg: NovaScreen (NVS) Nuclear Receptor Binding Assay for human Peroxisome Proliferator-activated Receptor gamma (PPARg) (AID 2283370)
# Sequence of Peroxisome proliferator-activated receptor gamma (Homo sapiens) (P37231 whole entry, looked up): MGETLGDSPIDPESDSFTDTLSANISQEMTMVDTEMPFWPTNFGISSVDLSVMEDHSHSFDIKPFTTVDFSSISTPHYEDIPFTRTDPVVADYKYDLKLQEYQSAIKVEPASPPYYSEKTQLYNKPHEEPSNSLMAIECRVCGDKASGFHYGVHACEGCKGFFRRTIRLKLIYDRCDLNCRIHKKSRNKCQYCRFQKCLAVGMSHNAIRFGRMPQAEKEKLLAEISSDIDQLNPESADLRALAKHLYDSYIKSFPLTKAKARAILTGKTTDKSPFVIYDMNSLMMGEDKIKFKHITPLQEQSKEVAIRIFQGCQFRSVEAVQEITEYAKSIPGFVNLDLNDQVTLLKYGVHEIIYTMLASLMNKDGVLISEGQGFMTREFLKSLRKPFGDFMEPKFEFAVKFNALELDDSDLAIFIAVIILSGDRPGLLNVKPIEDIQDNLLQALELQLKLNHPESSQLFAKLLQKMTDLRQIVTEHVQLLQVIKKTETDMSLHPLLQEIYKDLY
# Procedure, shortened: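 Cell-free binding to extracted PPARg protein, read by fluorescence polarization 2 h after dosing; loss of signal relative to DMSO baseline marks displacement. Primary screen in duplicate at 25 uM, actives retested in concentration series.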
# [6] = target: rat Mineralocorticoid Receptor (MR), Nr3c2 (gene 25672) (UniProt P22199); experiment: NVS_NR_rMR: NovaScreen (NVS) Nuclear Receptor Binding Assay for rat Mineralocorticoid Receptor (MR) (AID 2283355)
# Procedure, shortened: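 Primary HTS ran in duplicate at a single 25 uM concentration, with concentration-series follow-up for actives. Receptor source: adrenalectomized rat brain supernatant, cell-free. Radioligand displacement read by scintillation at 24 h, relative to DMSO baseline.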
# [7] = target: Glucocorticoid receptor (Homo sapiens) (UniProt P04150); experiment: NVS_NR_hGR: NovaScreen (NVS) Nuclear Receptor Binding Assay for human Glucocorticoid Receptor (GR) (AID 2283363);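 on AC50: activity is loss of specific radioligand binding signal relative to DMSO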
# Sequence of Glucocorticoid receptor (Homo sapiens) (P04150 whole entry, looked up): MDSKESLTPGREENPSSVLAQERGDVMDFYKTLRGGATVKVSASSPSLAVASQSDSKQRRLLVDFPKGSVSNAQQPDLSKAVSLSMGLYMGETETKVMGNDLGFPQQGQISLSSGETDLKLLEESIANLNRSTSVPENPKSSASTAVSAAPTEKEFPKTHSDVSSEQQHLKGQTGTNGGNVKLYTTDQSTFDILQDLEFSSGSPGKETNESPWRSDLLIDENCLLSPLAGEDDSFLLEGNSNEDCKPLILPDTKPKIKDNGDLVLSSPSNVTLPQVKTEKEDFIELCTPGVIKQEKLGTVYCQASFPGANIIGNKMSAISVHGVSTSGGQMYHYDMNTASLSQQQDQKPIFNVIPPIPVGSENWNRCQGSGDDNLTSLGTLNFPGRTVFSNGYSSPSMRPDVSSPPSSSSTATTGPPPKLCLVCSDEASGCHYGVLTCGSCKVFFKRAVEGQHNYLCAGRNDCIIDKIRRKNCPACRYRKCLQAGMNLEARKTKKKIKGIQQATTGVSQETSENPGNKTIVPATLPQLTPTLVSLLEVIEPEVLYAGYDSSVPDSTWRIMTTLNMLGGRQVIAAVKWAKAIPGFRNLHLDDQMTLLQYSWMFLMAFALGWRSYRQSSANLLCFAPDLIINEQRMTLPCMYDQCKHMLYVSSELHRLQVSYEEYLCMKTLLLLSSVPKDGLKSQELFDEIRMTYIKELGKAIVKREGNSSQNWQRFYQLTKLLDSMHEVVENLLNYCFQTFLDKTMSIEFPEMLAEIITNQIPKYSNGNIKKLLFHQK
# Procedure, shortened: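 Compounds first tested in duplicate at 25 uM, actives followed up in concentration series. Binding to extracted GR protein measured as competitive radioligand displacement, filter scintillation read 16 h post-dosing, normalised to DMSO.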
# [8] = target: Nuclear receptor subfamily 1 group I member 2 (Homo sapiens) (UniProt O75469); experiment: NVS_NR_hPXR: NovaScreen (NVS) Nuclear Receptor Binding Assay for human Pregnane X Receptor (PXR) (AID 2283365);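 further: a drop in FRET signal versus DMSO baseline means the compound binds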
# Procedure, shortened: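 Cell-free binding assay with extracted human PXR protein, read by TR-FRET 2 h after dosing; loss of signal relative to DMSO baseline indicates binding. Primary screen at 25 uM in duplicate, actives retested in concentration series.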
# [9] = system: guinea pig Dopamine Transporter (DAT), gene 100714898; experiment: NVS_TR_gDAT: NovaScreen (NVS) Transporter Assay for guinea pig Dopamine Transporter (DAT) (AID 2283369);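 further: active compounds lower bound radioligand signal relative to DMSO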
# Procedure, shortened: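 Guinea pig striatal membranes; radioligand displacement measured by filter-based scintillation counting 2 h after dosing. Initial duplicate screen at 25 uM, then concentration-response up to 50 uM for hits; loss of signal versus DMSO baseline.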
# [10] = target: human Dopamine Transporter (DAT), SLC6A3 (gene 6531) (UniProt Q01959); experiment: NVS_TR_hDAT: NovaScreen (NVS) Transporter Assay for human Dopamine Transporter (DAT) (AID 2283374);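 further: activity means loss of bound radioligand signal relative to DMSO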
# Procedure, shortened: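 Duplicate single-point screening at 25 uM preceded concentration-series follow-up of actives. Binding was measured by competitive displacement of a radioligand from DAT protein, filter-counted by scintillation 1 h after dosing. Decrease relative to DMSO taken as activity.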
# [11] = target: human Peroxisome Proliferator-activated Receptor alpha (PPARa), PPARA (gene 5465) (UniProt Q07869); experiment: NVS_NR_hPPARa: NovaScreen (NVS) Nuclear Receptor Binding Assay for human Peroxisome Proliferator-activated Receptor alpha (PPARa) (AID 2283359);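 further: activity means loss of TR-FRET signal versus DMSO baseline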
# Sequence of human Peroxisome Proliferator-activated Receptor alpha (PPARa), PPARA (gene 5465) (Q07869 whole entry, looked up): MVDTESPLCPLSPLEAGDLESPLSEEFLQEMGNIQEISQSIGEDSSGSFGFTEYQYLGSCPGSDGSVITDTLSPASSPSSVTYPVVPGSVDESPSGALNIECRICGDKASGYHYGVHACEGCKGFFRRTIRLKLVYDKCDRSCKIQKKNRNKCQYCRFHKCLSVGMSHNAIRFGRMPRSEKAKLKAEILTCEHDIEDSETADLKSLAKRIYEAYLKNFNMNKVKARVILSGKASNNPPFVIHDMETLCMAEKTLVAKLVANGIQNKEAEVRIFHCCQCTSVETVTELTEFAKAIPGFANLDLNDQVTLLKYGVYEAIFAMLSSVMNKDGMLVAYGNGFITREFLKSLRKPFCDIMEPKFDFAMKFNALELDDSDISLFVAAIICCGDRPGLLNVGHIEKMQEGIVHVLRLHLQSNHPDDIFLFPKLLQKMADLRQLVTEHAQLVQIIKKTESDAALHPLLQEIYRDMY
# Procedure, shortened: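 Loss of TR-FRET binding signal relative to DMSO was measured 1 h after chemical addition to extracted receptor protein. Chemicals were first tested in duplicate at 25 uM, and actives were followed up in concentration series.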
# PGR (gene 5241) = PGR (gene 5241) (UniProt P06401); experiment: NVS_NR_hPR: NovaScreen (NVS) Nuclear Receptor Binding Assay for human Progestron Receptor (PR) (AID 2283360);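 further: active means loss of bound radioligand signal versus DMSO baseline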
# Procedure, shortened: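 T47D-derived receptor preparation, cell-free, with tritiated or iodinated radioligand displacement measured by scintillation 18 h post-dosing. Single 25 uM duplicate screen, then concentration series; signal loss relative to DMSO.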
# [12] = system: rat Norepinephrine Transporter (NET), gene 83511; experiment: NVS_TR_rNET: NovaScreen (NVS) Transporter Assay for rat Norepinephrine Transporter (NET) (AID 2283373)
# Procedure, shortened: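 Competitive radioligand displacement at the rat NET using forebrain membrane preparations, 1 h incubation, filter-based scintillation readout. Primary testing in duplicate at a single 25 uM concentration; confirmed actives retested across concentrations.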
# [13] = target: rat Serotonin Transporter (SERT), Slc6a4 (gene 25553) (UniProt P31652); experiment: NVS_TR_rSERT: NovaScreen (NVS) Transporter Assay for rat Serotonin Transporter (SERT) (AID 2283375)
# Procedure, shortened: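 Rat forebrain membranes were incubated with test chemical for 1 hour; radioligand binding to SERT was measured by filter-based scintillation counting. Primary screen ran in duplicate at 25 uM, with actives followed up in concentration series; DMSO served as negative control.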
# [14] = target: human Norepinephrine Transporter (NET), SLC6A2 (gene 6530) (UniProt P23975); experiment: NVS_TR_hNET: NovaScreen (NVS) Transporter Assay for human Norepinephrine Transporter (NET) (AID 2283377);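 further: cell-free membrane protein extracted from CHO cells expressing human NET; displacement of radioligand from human NET seen as loss of scintillation signal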
# Sequence of human Norepinephrine Transporter (NET), SLC6A2 (gene 6530) (P23975 whole entry, looked up): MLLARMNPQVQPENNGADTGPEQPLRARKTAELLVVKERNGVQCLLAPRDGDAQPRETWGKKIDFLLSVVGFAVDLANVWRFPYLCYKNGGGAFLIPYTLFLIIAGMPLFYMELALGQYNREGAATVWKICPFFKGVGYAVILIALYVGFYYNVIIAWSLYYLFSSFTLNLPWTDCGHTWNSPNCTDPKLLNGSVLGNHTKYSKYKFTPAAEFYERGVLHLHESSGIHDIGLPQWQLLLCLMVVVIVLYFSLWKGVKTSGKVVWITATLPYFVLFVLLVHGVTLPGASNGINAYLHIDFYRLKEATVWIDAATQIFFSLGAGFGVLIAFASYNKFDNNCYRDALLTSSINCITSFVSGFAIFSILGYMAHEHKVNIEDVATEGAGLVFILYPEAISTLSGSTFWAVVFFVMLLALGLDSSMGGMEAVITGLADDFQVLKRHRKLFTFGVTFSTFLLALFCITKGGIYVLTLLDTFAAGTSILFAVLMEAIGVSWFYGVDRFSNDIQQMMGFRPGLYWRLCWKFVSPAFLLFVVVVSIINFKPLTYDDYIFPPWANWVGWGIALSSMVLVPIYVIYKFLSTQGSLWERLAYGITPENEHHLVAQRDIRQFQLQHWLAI
# Procedure, shortened: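 Single-concentration duplicate screen at 25 uM, then concentration-response for actives; displacement of specific radioligand from human NET in CHO membrane extracts, filter-based scintillation detection at 1 h relative to DMSO.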
# [15] = target: Retinoic acid receptor alpha (Homo sapiens) (UniProt P10276); experiment: NVS_NR_hRAR_Antagonist: NovaScreen (NVS) Nuclear Receptor Binding Assay for human Retinoic Acid Alpha Receptor Antagonism (RAR) (AID 2283358)
# Procedure, shortened: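 RARalpha antagonism was read by TR-FRET as loss of binding signal versus DMSO, 2 h after chemical addition, in a biochemical format. Single-concentration duplicates (25 uM) were run first, and actives were retested in concentration series.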
# [16] = target: Retinoic acid receptor alpha (Homo sapiens) (UniProt P10276); experiment: NVS_NR_hRARa_Agonist: NovaScreen (NVS) Nuclear Receptor Binding Assay for human Retinoic Acid Alpha Receptor Agonism (RAR) (AID 2283361)
# Procedure, shortened: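 Agonist-mode TR-FRET binding format using extracted protein, measured at 2 h post-dosing. Initial duplicate single-point screen at 25 uM preceded concentration series for actives; activity was normalized to DMSO baseline.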
compound,measurement,setting,value
COc1cc(OC)c2ccc(=O)oc2c1,outcome,[1],inactive
same,outcome,[2],inactive
same,outcome,[3],inactive
same,outcome,[4],inactive
same,outcome,[5],inactive
C[C@]12CC[C@@H]3c4ccc(O)cc4CC[C@H]3[C@@H]1CC[C@@H]2O,AC50,[6],4.96 µM (active)
same,AC50,[7],384 nM (active) and 359 nM (active)
same,outcome,[7],inactive
same,outcome,[8],inactive
same,AC50,[9],1.74 µM (active)
same,outcome,[5],inactive
same,AC50,[10],0.17 µM (active)
C#C[C@]1(O)CC[C@H]2[C@@H]3CCc4cc(O)ccc4[C@H]3CC[C@@]21C,AC50,[6],3.63 µM (active)
same,outcome,[11],inactive
same,AC50,PGR (gene 5241),0.221 µM (active)
same,AC50,[7],304 nM (active) and 305 nM (active) and 1.43 µM (active)
same,AC50,[9],1.32 µM (active)
same,AC50,[5],15.6 µM (active)
same,outcome,[5],inactive
same,AC50,[12],5.14 µM (active)
same,AC50,[10],0.463 µM (active)
same,AC50,[13],2.39 µM (active)
same,AC50,[14],514 nM (active) and 517 nM (active) and 623 nM (active)
CCCc1ccc(O)cc1,AC50,[3],43 µM (active)
same,AC50,[4],33.4 µM (active)
CCC(C)(C)C1CCC(=O)CC1,outcome,[1],inactive
same,outcome,[2],inactive
same,outcome,[8],inactive
COc1ccc2[nH]cc(CCNC(C)=O)c2c1,outcome,[3],inactive
same,outcome,[4],inactive
CCCC(O)C(CC)CO (stereo unspecified),outcome,[3],inactive
same,outcome,[4],inactive
c1ccc(Cc2ccccc2)cc1,outcome,[3],inactive
CCC(=O)OC(C)(C)C1CC=C(C)CC1 (stereo unspecified),outcome,[3],inactive
same,outcome,[4],inactive
CCCC[N+](C)(CCCC)CCCC,outcome,[3],inactive
same,outcome,[4],inactive
CC(=O)CC(=O)N(C)C,outcome,[3],inactive
same,outcome,[4],inactive
CC(=O)N(C)C,outcome,[1],inactive
CC1COC(=O)O1 (stereo unspecified),outcome,[1],inactive
same,outcome,[2],inactive
same,outcome,[3],inactive
C=CC(C)CCCC(C)(C)O (stereo unspecified),outcome,[3],inactive
CCc1cccc(O)c1,outcome,[3],inactive
same,outcome,[4],inactive
CCC(C)COC(=O)CC(C)C (stereo unspecified),outcome,[3],inactive
same,outcome,[4],inactive
CC1=CCC(C(C)(C)O)CC1 (stereo unspecified),outcome,[1],inactive
same,outcome,[2],inactive
same,outcome,[5],inactive
CC12CCC(C1)C(C)(C)C2O (stereo unspecified),outcome,[3],inactive
same,outcome,[4],inactive
O=C(OCc1ccccc1)c1ccccc1O,AC50,[3],44.5 µM (active)
same,AC50,[4],54.6 µM (active)
CCCC1CCC(=O)CC1,outcome,[3],inactive
same,outcome,[4],inactive
CCCCCCCCCO,outcome,[3],inactive
same,outcome,[4],inactive
CCCCOCCOCCO,outcome,[3],inactive
CCCCCCCCCCOC(=O)c1ccccc1C(=O)OCCCCCCCC,outcome,[1],inactive
same,outcome,[2],inactive
same,outcome,[3],inactive
same,outcome,[4],inactive
same,outcome,[7],inactive
same,outcome,[8],inactive
CCCc1ccc(N)cc1,outcome,[3],inactive
same,outcome,[4],inactive
COC(=O)c1cccc(C(=O)OC)c1,outcome,[1],inactive
same,outcome,[2],inactive
same,outcome,[3],inactive
CC(O)CN (stereo unspecified),outcome,[3],inactive
same,outcome,[4],inactive
c1ccc(OCCOc2ccccc2)cc1,outcome,[3],inactive
same,outcome,[4],inactive
CC(CCO)CC(C)(C)C (stereo unspecified),outcome,[1],inactive
same,outcome,[2],inactive
same,AC50,[3],40.9 µM (active)
same,outcome,[4],inactive
FC(F)(F)c1ccc(Cl)c(Cl)c1,outcome,[1],inactive
same,outcome,[2],inactive
same,outcome,[3],inactive
same,outcome,[4],inactive
COc1ccccc1O,outcome,[3],inactive
same,outcome,[4],inactive
CCO[Si](CC)(OCC)OCC,outcome,[1],inactive
same,outcome,[2],inactive
same,outcome,[3],inactive
same,outcome,[4],inactive
same,outcome,[15],inactive
same,outcome,[16],inactive
same,outcome,[8],inactive
Cc1cccc(O)c1,outcome,[3],inactive
same,outcome,[4],inactive
CC(C)(CO)CO,outcome,[1],inactive
same,outcome,[2],inactive
same,outcome,[3],inactive
OC[C@H]1O[C@@H](O[C@H]2[C@H](O)[C@@H](O)[C@H](O)O[C@@H]2CO)[C@H](O)[C@@H](O)[C@H]1O,outcome,[1],inactive
same,outcome,[2],inactive
same,outcome,[3],inactive
same,outcome,[4],inactive
CCCCCCOc1ccc(O)cc1,AC50,[1],75.1 µM (active)
same,AC50,[2],78.3 µM (active)
same,AC50,[3],11.9 µM (active)
same,AC50,[4],11.9 µM (active)
same,outcome,[8],inactive
same,outcome,[5],inactive
CC(C)(C)c1cccc(O)c1,outcome,[1],inactive
same,outcome,[2],inactive
CC(C)N(c1ccccc1)C(C)C,outcome,[3],inactive
same,outcome,[4],inactive
